H9c2 protect = cardioprotection against H2O2-induced cell death, primary screen, uHTS, H9c2 cells, ATPLite luminescence; H9c2 cardiomyocytes, H2O2 injury protection, 2 h; protection from H2O2 cell death, % at 20 µM; 360,000 compounds, 0.63% hits; AID 588492, 2011;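 active = compounds giving at least 50% protection of heart cells from peroxide-induced death in the single-dose screen, raw or plate-pattern-corrected value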;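 also: 0% = DMSO wells with peroxide and 100% = DMSO wells without peroxide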
Rtt109 Vps75 = inhibitors of C. albicans Rtt109/Vps75 HAT, primary screen, biochemical, ThioGlo CoA-SH fluorescence, plate reader; purified Rtt109/Vps75, 4 h; 330,000 compounds, 0.16% hits; inhibition, % at 34.9 µM;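 active = inhibition of at least 50% in every replicate; inconclusive = best replicate reaches 50% inhibition but some replicates fall short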
sPLA2-III inh = human group III sPLA2 inhibitors, primary screen, biochemical, QFRET, BODIPY PC-A2 liposome substrate; QFRET BODIPY PC-A2 liposome hydrolysis, fluorescence; inhibition, % at 12.2 µM; 370,000 compounds, 0.56% hits;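 active = inhibition above mean plus 3 SD of compounds lying within the high and low control bounds, cut at about 19% in these data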;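 also: 0% = median of test compound wells and 100% = no enzyme DMSO wells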
DAGLB inhibitor = DAGLB lipase inhibitors, primary screen, biochemical, fluorescence, HTS | Diacylglycerol lipase-beta (Homo sapiens), Q8NCG7 | inhibition, % at 5.17 µM | AID 504411, 2011 | 340,000 compounds, 0.059% hits | HEK293T DAGLB membrane lysate, EnzChek fluorogenic substrate; in the data active = inhibition above about 34%;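 also: 0% = enzyme with vehicle and 100% = wells lacking enzyme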
Myeloid diff MLP = induction of myeloid progenitor differentiation, primary screen, cell-based, flow cytometry, MLPCN library; 360,000 compounds, 1% hits; ER-HoxA9 myeloid progenitors, lysozyme-GFP differentiation; AID 624256, 2012; calls only at 10 µM;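 active = normalized GFP-positive differentiation at or above the plate's own cutoff, the solvent-only control mean plus 3 SD; inconclusive = no clear call, values can overlap the other calls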;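 also: cells exposed to compound for four days before flow analysis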
ABHD5-PLIN5 inh = ABHD5-PLIN5 interaction inhibitors, primary screen, cell lysate, split luciferase complementation, luminescence. inhibition, % at 4 µM. Perilipin-5 (Homo sapiens) + 1-acylglycerol-3-phosphate O-acyltransferase ABHD5 (Homo …. 360,000 compounds, 0.78% hits. Split G. princeps luciferase complementation, 4 h;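 active = inhibition above the mean inhibition across every tested compound plus 3 SD, cut at about 22% in these data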;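 also: 0% = DMSO only wells and the 100% control is not disclosed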
ABHD5-PLIN5 conf = ABHD5-PLIN5 interaction inhibitors, confirmation, biochemical, luminescence; shares compounds with ABHD5-PLIN5 inh; inhibition, % at 4 µM; 2,200 compounds, 67% hits; in the data active = inhibition above about 23%;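 also: 0% = DMSO vehicle wells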
HNF4 counter = HNF4 dimerization inhibitors, counter-screen for ABHD5-PLIN5 interaction inhibitor project, biochemical, split-luciferase complementation, luminescence; 2,200 compounds, 77% hits; inhibition, % at 4 µM; AID 651674, 2012; shares compounds with ABHD5-PLIN5 inh;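 active = mean inhibition across replicate wells exceeding the computed hit threshold, cut at about 13% in these data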;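 also: light from luciferase halves that rejoin when HNF4 fusion proteins dimerize; 0% = DMSO only wells and the 100% control is not given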
Target sequence (P41235 whole entry, looked up, the tested form may be a part): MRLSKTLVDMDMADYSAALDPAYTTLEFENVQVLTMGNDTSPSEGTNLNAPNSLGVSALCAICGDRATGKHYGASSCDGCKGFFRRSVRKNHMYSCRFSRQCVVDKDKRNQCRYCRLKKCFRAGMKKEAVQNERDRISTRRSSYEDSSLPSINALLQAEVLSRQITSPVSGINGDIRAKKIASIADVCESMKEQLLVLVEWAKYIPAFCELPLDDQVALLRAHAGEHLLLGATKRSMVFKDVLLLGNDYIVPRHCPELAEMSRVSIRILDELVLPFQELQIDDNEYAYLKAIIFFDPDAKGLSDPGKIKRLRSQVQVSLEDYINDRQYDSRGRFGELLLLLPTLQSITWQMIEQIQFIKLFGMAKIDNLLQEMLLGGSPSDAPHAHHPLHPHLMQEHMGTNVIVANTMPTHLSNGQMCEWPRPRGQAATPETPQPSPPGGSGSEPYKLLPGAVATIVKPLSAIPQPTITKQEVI
The depositor's hits bear a star; i = inactive; u = inconclusive; x = not tested or not shown; + = active, no number. Shown are actives, neighbours in structure and some others; about 2.9% of the full set was active somewhere.

SMILES | H9c2 protect | Rtt109 Vps75 | sPLA2-III inh | DAGLB inhibitor | Myeloid diff MLP | ABHD5-PLIN5 inh | ABHD5-PLIN5 conf | HNF4 counter
CC(C)CC(NC(=O)OCc1ccccc1)C(=O)NC(Cc1ccccc1)C(=O)CCl (stereo unspecified) | -19 | -2 | -15 | 2 | x | 24* | 88* | 88*
Cc1ccc(C2C3=C(CC(C)(C)CC3=O)N=C3c4ccccc4C(=O)C32)cc1 (stereo unspecified) | 18 | 1 | 16 | 30 | i | 28* | 58* | 69*
COc1cccc2c1C(=O)C=C(C)C2=O | -12 | 0 | 6 | -1 | u | 37* | 57* | 64*
Cc1nc2[nH]c(=S)[nH]c(=O)c2nc1C | 0 | -3 | -4 | 0 | i | -10 | x | x
CCSc1nnc(-c2cccnc2)n1-c1ccc(C)c(Cl)c1 | 0 | 2 | 1 | -5 | i | 8 | x | x
CCOC(=O)c1[nH]c(C)c(C(=O)OCC)c1C | -7 | -28 | 4 | -2 | i | -4 | x | x
N#Cc1ccc(/C=C/C(=O)c2ccc3c(c2)OCO3)cc1 | -14 | -11 | 0 | 3 | i | 33* | 88* | 82*
CCOC(=O)N1CCN(C(=O)C[C@@H]2C[C@@]3(C(=O)OCC)CCC=C3N(Cc3ccc(Cl)cc3Cl)C2=O)CC1 | x | x | -18 | x | i | 26* | 35* | -2
CC(=O)/C=C/c1ccc2ccccc2n1 | -28 | 14 | 7 | -1 | u | 85* | 84* | 91*
Cc1ccc(C)c(/C=C/C(=O)c2ccccc(=O)c2O)c1 | 39 | x | -4 | 16 | x | 30* | 56* | 35*
CC(C)(C)NC(=O)C(c1cccs1)N(C(=O)c1csnn1)c1cccc(F)c1 (stereo unspecified) | -4 | 7 | -2 | 3 | i | -3 | x | x
O=C(CC1S/C(=N/N=C/c2c[nH]c3ccc(OCc4ccccc4)cc23)NC1=O)Nc1ccccc1 (stereo unspecified) | 4 | 20 | -2 | 6 | i | 10 | x | x
CCOC(=O)C1CCCN(C(=O)c2cc(Nc3ccc(OC)cc3)nc3ccccc23)C1 (stereo unspecified) | -8 | 9 | -26 | 2 | i | 29* | 42* | x
CC(=O)Nc1ccccc1C | 1 | -1 | -2 | -1 | i | -9 | x | x
CCOc1cc(/C=C2\CN(C)C/C(=C\c3ccc(O)c(OCC)c3)C2=O)ccc1O | 17 | 5 | -10 | -1 | u | 78* | 97* | 88*
CCOC(=O)[C@]12CCC=C1N(Cc1ccc(Cl)cc1Cl)C(=O)[C@H](CC(=O)NCc1cccc(C(F)(F)F)c1)C2 | x | x | -19 | x | i | 25* | 21 | 1
COC(=O)C1=C(C)NC(C)=C(C(=O)OCC(C)C)C1c1ccccc1[N+](=O)[O-] (stereo unspecified) | 28 | 1 | -1 | -14 | i | 36* | 36* | 95*
CN(C)CCNC(=O)CN1C(=O)CSc2ccc(S(=O)(=O)N3CCCCC3)cc21 | 3 | 10 | 2 | 1 | i | 0 | x | x
COc1cc(/C=C/C(=O)OCC(=O)NC(=O)NC2CCCCC2C)ccc1OC(F)F (stereo unspecified) | -10 | 1 | 0 | 0 | i | 3 | x | x
O=C1OC(/C(=C\Nc2ccc(F)cc2F)[N+](=O)[O-])c2ccccc21 (stereo unspecified) | 5 | 1 | 2 | 2 | i | 54* | 25* | 61*
COc1cc(-c2cc(C(=O)Nc3ccc(O)cc3)c3ccccc3n2)cc(OC)c1OC | 18 | 25 | -17 | -4 | i | 1 | x | x
O=C(NCc1ccc(OC(F)(F)F)cc1)c1cccc2c1C(=O)c1ccc(N3CCCCC3)cc1S2(=O)=O | 2 | 3 | 15 | 0 | i | 0 | x | x
COc1cccc2c(=O)n(CC(=O)Nc3ccc(F)cc3F)ccc12 | 3 | -5 | 1 | -1 | i | 1 | x | x
CCC1Oc2ccccc2N(CC(=O)NCCCN2CCN(c3ccc(OC)cc3)CC2)C1=O (stereo unspecified) | 9 | 4 | 1 | -1 | i | -4 | x | x
Cc1[nH]nc2c1C(c1ccsc1C)C(C#N)=C(N)O2 (stereo unspecified) | 3 | x | 9 | -2 | i | 4 | x | x
SMILES | H9c2 protect | Rtt109 Vps75 | sPLA2-III inh | DAGLB inhibitor | Myeloid diff MLP | ABHD5-PLIN5 inh | ABHD5-PLIN5 conf | HNF4 counter
COc1ccc(/C=C/C(=O)c2cc(F)ccc2OC(=O)c2ccc(OC)c(OC)c2)cc1OC | 17 | 11 | -6 | 0 | i | 46* | 77* | 52*
CCOc1cc(C)c(Cl)cc1S(=O)(=O)n1ccnc1 | 0 | 20 | 0 | x | i | 7 | x | x
COc1ccc(/C=N/NC(=O)c2nnn(-c3nonc3N)c2CN(C)C2CCCCC2)cc1 | 9 | -16 | 4 | 0 | i | -7 | x | x
Fc1ccccc1/C=N/NC(=S)Nc1ccc(Cl)cc1Cl | -7 | 3 | -3 | -8 | u | -4 | x | x
N#Cc1ncc(Cc2ccccc2)nc1C#N | 10 | -1 | -25 | 5 | i | 30* | 46* | 21*
COc1ccc(NC(=O)C(c2ccccc2)n2c(=O)c(-c3ccco3)nc3ccccc32)cc1 (stereo unspecified) | x | x | -5 | x | i | 23* | 33* | 11
COc1ccc(Cl)cc1-c1nc(SCC(=O)NC2CCCC2)n[nH]1 | -3 | 2 | -3 | -4 | i | 4 | x | x
COc1cc(C2/C(=C(\O)c3ccc4c(c3)OCCO4)C(=O)C(=O)N2Cc2ccco2)cc(OC)c1OC (stereo unspecified) | -5 | 6 | 8 | -1 | u | 29* | 3 | 5
Cc1[nH]nc2c1C(c1ccc(-c3ccc(Cl)cc3)o1)C(C#N)=C(N)O2 (stereo unspecified) | -4 | -6 | -10 | 4 | i | 28* | 17 | 44*
O=C1CCN(Cc2ccc(O)cc2)CCN1[C@H](CO)c1ccccc1 | -1 | -1 | 0 | -4 | i | 47* | 4 | 15*
O=C1C=CC(O)C2(CO)OC12 (stereo unspecified) | 0 | x | -6 | -4 | i | 67* | 91* | 91*
CCOC(=O)c1c(NC(=O)/C=C/C(=O)O)sc(C)c1-c1ccc(C)c(C)c1 | 2 | 32 | -23 | 16 | i | 25* | 20 | 3
CCOc1cccc2sc(N(CCCN(C)C)C(=O)c3ccc(S(=O)(=O)N(C)c4ccccc4)cc3)nc12 | -13 | 19 | -25 | 0 | i | 27* | 19 | 12
